The panel holds about 83,000 compounds, 20% with a hit somewhere; the sample as a whole holds those more often.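 Percent growth is the endpoint: 0 to 100 indicates growth inhibition (40 means 60% inhibition), 0 means no net growth, and negative values indicate cell death.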 Values without a mark were called inactive. Active and inactive are the calls of the source. How the source made its calls: active means growth percent below 10; inactive means the rest.
Key:
Experiment in all cases: NCI-60 one-dose screen, 48 h (100 = growth as untreated, 0 = no growth, -100 = all killed)
Conditions in all cases: 10 µM unless noted
[1] = tested on: SR leukemia
[2] = tested on: RPMI-8226 leukemia
[3] = tested on: OVCAR-8 ovarian
[4] = tested on: OVCAR-5 ovarian
[5] = tested on: OVCAR-4 ovarian
[6] = tested on: SK-OV-3 ovarian
[7] = tested on: IGROV1 ovarian
[8] = tested on: OVCAR-3 ovarian
[9] = tested on: HS 578T breast
[10] = tested on: NCI/ADR-RES ovarian

## COc1ccc(C2=NN(C(=O)c3cc(-c4ccc(C)cc4)nc4ccccc34)C(c3cc(-c4ccccc4)nn3-c3ccccc3)C2)cc1 (stereo not given)
[1]
  growth: 89.5%
[2]
  growth: 78.1%
[3]
  growth: 93.3%
[4]
  growth: 102%
[5]
  growth: 93.3%
[6]
  growth: 112%
[7]
  growth: 98.3%
[8]
  growth: 84.4%
[9]
  growth: 95.8%
[10]
  growth: 92.5%

## CCOC(=O)c1c2c(cn1Cc1ccccc1)-c1oncc1CC2
[1]
  growth: 91.8%
[2]
  growth: 100%
[3]
  growth: 84.9%
[4]
  growth: 88.3%
[5]
  growth: 104%
[6]
  growth: 109%
[7]
  growth: 101%
[8]
  growth: 103%
[9]
  growth: 91.9%
[10]
  growth: 98.3%

## O=C(NCCO)C(F)(F)F
[1]
  growth: 98.7%
[2]
  growth: 109%
[3]
  growth: 103%
[4]
  growth: 96.6%
[5]
  growth: 118%
[6]
  growth: 100%
[7]
  growth: 106%
[8]
  growth: 101%
[9]
  growth: 106%
[10]
  growth: 106%

## CCCC(=O)NNc1[nH]c(-c2cc(OC)c(OC)c(OC)c2)cc1C(=O)OCC
[1]
  growth: 68.2%
[2]
  growth: 101%
[3]
  growth: 108%
[4]
  growth: 92.8%
[5]
  growth: 118%
[6]
  growth: 110%
[7]
  growth: 22.6%
[8]
  growth: 92.6%
[9]
  growth: 105%
[10]
  growth: 114%

## CCOC(=O)C1=C(C(F)(F)F)NC(=O)NC1CN1C(=O)c2ccccc2C1=O (stereo not given)
[1]
  growth: 5.85% (active)
[2]
  growth: 82.6%
[3]
  growth: 114%
[4]
  growth: 94.2%
[5]
  growth: 110%
[6]
  growth: 121%
[7]
  growth: 122%
[8]
  growth: 129%
[9]
  growth: 111%
[10]
  growth: 107%

## O=C(Nc1cccc2[nH]c(C(F)(F)F)nc12)c1ccc(F)cc1
[1]
  growth: 76.3%
[2]
  growth: 30.4%
[3]
  growth: 90.1%
[4]
  growth: 99.6%
[5]
  growth: 80.3%
[6]
  growth: 98.8%
[7]
  growth: 85.8%
[8]
  growth: 66%
[9]
  growth: 77.3%
[10]
  growth: 92.1%

## COc1nc(OC)nc(-c2cc(C(=O)c3ccc(Br)cc3)n3cc(C)cc(C)c23)n1
[1]
  growth: 87%
[2]
  growth: 76.4%
[3]
  growth: 54.7%
[4]
  growth: 102%
[5]
  growth: 37.6%
[6]
  growth: 53.9%
[7]
  growth: 62.4%
[8]
  growth: 34.5%
[9]
  growth: 24.1%
[10]
  growth: 58.7%

## CC(=O)Nc1ccc(CC#N)cc1Br
[1]
  growth: 112%
[2]
  growth: 109%
[3]
  growth: 110%
[4]
  growth: 109%
[5]
  growth: 98.2%
[6]
  growth: 104%
[7]
  growth: 110%
[8]
  growth: 108%
[9]
  growth: 89.9%
[10]
  growth: 116%

## CCN(CC)C(=O)C1(C)CCCC2(C)c3cc(OC(C)=O)ccc3CCC12 (stereo not given)
[1]
  growth: 62.8%
[2]
  growth: 58.8%
[3]
  growth: 86.4%
[4]
  growth: 96.9%
[5]
  growth: 71.2%
[6]
  growth: 94.1%
[7]
  growth: 79.9%
[8]
  growth: 88.8%
[9]
  growth: 84.1%
[10]
  growth: 85.8%

## Clc1ccc(N/N=C(\c2ccccc2)c2ccccn2)nc1
[1]
  growth: 1.95% (active)
[2]
  growth: 4.95% (active)
[3]
  growth: 11.3%
[4]
  growth: 36.2%
[5]
  growth: 30.7%
[6]
  growth: 12.5%
[7]
  growth: 12.7%
[8]
  growth: 12.3%
[9]
  growth: 34.1%
[10]
  growth: -12.9% (active)

## CC(=O)C(CO)C(=O)Nc1ccccc1 (stereo not given)
[1]
  growth: 94.8%
[2]
  growth: 103%
[3]
  growth: 109%
[4]
  growth: 102%
[5]
  growth: 98%
[6]
  growth: 93.8%
[7]
  growth: 105%
[8]
  growth: 110%
[9]
  growth: 118%
[10]
  growth: 103%

## Cc1nc(N)sc1C(=O)NCCO
[1]
  growth: 161%
[2]
  growth: 115%
[3]
  growth: 102%
[4]
  growth: 107%
[5]
  growth: 113%
[6]
  growth: 113%
[7]
  growth: 118%
[8]
  growth: 102%
[9]
  growth: 109%
[10]
  growth: 122%

## COC(=O)/C=C1/CCCCC1(C)C(=O)OC (stereo not given)
[1]
  growth: 92.8%
[2]
  growth: 101%
[3]
  growth: 98.4%
[4]
  growth: 118%
[5]
  growth: 103%
[6]
  growth: 110%
[7]
  growth: 107%
[8]
  growth: 118%
[9]
  growth: 105%
[10]
  growth: 111%

## COc1cccc2c1nc1cccc(OC)c1[n+]2[O-]
[1]
  growth: -0.211% (active)
[2]
  growth: 51.1%
[3]
  growth: 41.7%
[4]
  growth: 23.3%
[5]
  growth: 69.7%
[6]
  growth: 29%
[7]
  growth: -73.4% (active)
[8]
  growth: 101%
[9]
  growth: 80%
[10]
  growth: 37.4%

## CCCCCCCCCCCCCCCCCC1=NCCN1CCNC(C)=O
[1]
  growth: 19.3%
[2]
  growth: 91%
[3]
  growth: 98.2%
[4]
  growth: 91.7%
[5]
  growth: 95.2%
[6]
  growth: 107%
[7]
  growth: 91.1%
[8]
  growth: 94.7%
[9]
  growth: 110%
[10]
  growth: 98.2%

## CCCNC(=O)Oc1ccc(/C(=C(/C)Cc2ccc(OC)cc2)c2ccc(OCCN3CCCC3)cc2)cc1
[1]
  growth: -20.2% (active)
[2]
  growth: 49.5%
[3]
  growth: 79.5%
[4]
  growth: 88.4%
[5]
  growth: 61.5%
[6]
  growth: 81.3%
[7]
  growth: 81.9%
[8]
  growth: 83.6%
[9]
  growth: 58.3%
[10]
  growth: 75.9%

## O=C(OCC1CC2(Cl)C(Cl)=C(Cl)C1(Cl)C2(Cl)Cl)C1C(C(=O)OCC2CC3(Cl)C(Cl)=C(Cl)C2(Cl)C3(Cl)Cl)C2(Cl)C(Cl)=C(Cl)C1(Cl)C2(Cl)Cl (stereo not given)
[1]
  growth: 93%
[2]
  growth: 103%
[3]
  growth: 104%
[4]
  growth: 105%
[5]
  growth: 110%
[6]
  growth: 110%
[7]
  growth: 115%
[8]
  growth: 107%
[9]
  growth: 117%
[10]
  growth: 106%

## COc1ccc(-c2nc(SCC(C)C)nc(Nc3ccc(C(=O)O)cc3)c2C#N)cc1
[1]
  growth: 82.5%
[2]
  growth: 60.8%
[3]
  growth: 97.1%
[4]
  growth: 104%
[5]
  growth: 87.1%
[6]
  growth: 113%
[7]
  growth: 109%
[8]
  growth: 86.6%
[9]
  growth: 99.1%
[10]
  growth: 94.6%

## CCCOC(=O)c1c(C)n(C)c2scc[n+]12
[1]
  growth: 13.6%
[2]
  growth: 54.8%
[3]
  growth: 72.8%
[4]
  growth: 75.1%
[5]
  growth: 73.8%
[6]
  growth: 93.9%
[7]
  growth: 15.9%
[8]
  growth: 71.2%
[9]
  growth: 77.6%
[10]
  growth: 78.9%

## CCOC(=O)c1cc(-c2ccc(OC)cc2)[nH]c1NNC(=O)CCOC
[1]
  growth: 87.7%
[2]
  growth: 98.2%
[3]
  growth: 106%
[4]
  growth: 100%
[5]
  growth: 113%
[6]
  growth: 105%
[7]
  growth: 2.76% (active)
[8]
  growth: 82.5%
[9]
  growth: 104%
[10]
  growth: 125%

## c1ccc2[nH]c(-c3ccc(OCCCCCOc4ccc(-c5nc6ccccc6[nH]5)cc4)cc3)nc2c1
[1]
  growth: -22.3% (active)
[2]
  growth: -79.4% (active)
[3]
  growth: -45.6% (active)
[4]
  growth: 16.1%
[5]
  growth: -60.5% (active)
[6]
  growth: 207%
[7]
  growth: 38.3%
[8]
  growth: 20.4%
[9]
  growth: 4.31% (active)
[10]
  growth: -0.189% (active)

## CCOC(=O)c1cc(C(=O)c2ccc(Br)cc2)n2cc(C)cc(C)c12
[1]
  growth: 98.1%
[2]
  growth: 83.7%
[3]
  growth: 102%
[4]
  growth: 115%
[5]
  growth: 91.6%
[6]
  growth: 86.2%
[7]
  growth: 102%
[8]
  growth: 104%
[9]
  growth: 89.2%
[10]
  growth: 99.6%

## O=C(Nc1ccc(-n2cc(-c3ccncc3)c(-c3ccc(Cl)c(O)c3)n2)cc1)c1ccc(Cl)c(Cl)c1
[1]
  growth: 5.94% (active)
[2]
  growth: -25.9% (active)
[3]
  growth: 38.5%
[4]
  growth: 56.5%
[5]
  growth: 47.4%
[6]
  growth: 34.1%
[7]
  growth: 67.4%
[8]
  growth: 61.3%
[9]
  growth: -35.1% (active)
[10]
  growth: 51.6%

## CC(=O)Nc1nc(C)c(C(=O)N/N=C/c2cccs2)s1
[1]
  growth: 81.4%
[2]
  growth: 61.9%
[3]
  growth: 112%
[4]
  growth: 99%
[5]
  growth: 112%
[6]
  growth: 87.7%
[7]
  growth: -4.95% (active)
[8]
  growth: 121%
[9]
  growth: 85.5%
[10]
  growth: 99.2%

## CCOC(=O)c1ccc2n1CCCc1cnc(NC(C)=O)nc1-2
[1]
  growth: 101%
[2]
  growth: 99.1%
[3]
  growth: 103%
[4]
  growth: 94.1%
[5]
  growth: 104%
[6]
  growth: 106%
[7]
  growth: 107%
[8]
  growth: 107%
[9]
  growth: 99.6%
[10]
  growth: 108%

## CC(C)OC(=O)c1ccc2n1CCCc1cnc(Nc3ccccc3)nc1-2
[1]
  growth: 35.4%
[2]
  growth: 58.4%
[3]
  growth: 82.4%
[4]
  growth: 93.8%
[5]
  growth: 61.4%
[6]
  growth: 97%
[7]
  growth: 83.7%
[8]
  growth: 84.7%
[9]
  growth: 99%
[10]
  growth: 69.7%

## COc1ccc(C2CC(=O)c3c(O)cc(OC4OC(COC5OC(C)C(O)C(O)C5O)C(O)C(O)C4O)cc3O2)cc1O (stereo not given)
[1]
  growth: 130%
[2]
  growth: 123%
[3]
  growth: 94.8%
[4]
  growth: 96.7%
[5]
  growth: 103%
[6]
  growth: 118%
[7]
  growth: 37.7%
[8]
  growth: 131%
[9]
  growth: 106%
[10]
  growth: 109%

## CCn1cnc(C[C@H](NC(=O)[C@@H](NC(=O)Nc2cc(C(F)(F)F)cc(C(F)(F)F)c2)C(C)(C)C)C(=O)OC)c1
[1]
  growth: -38.1% [100 µM] (active)
[2]
  growth: -58.6% [100 µM] (active)
[3]
  growth: -79.5% [100 µM] (active)
[4]
  growth: -92.8% [100 µM] (active)
[5]
  growth: -82.7% [100 µM] (active)
[6]
  growth: -100% [100 µM] (active)
[7]
  growth: -71.5% [100 µM] (active)
[8]
  growth: -96.5% [100 µM] (active)
[9]
  growth: -2.17% [100 µM] (active)
[10]
  growth: 7.32% [100 µM] (active)

— PubChem BioAssay (NCI)
